Screening results deposited in PubChem BioAssay by National Center for Advancing Translational Sciences (NCATS).
HCMV inh: human cytomegalovirus inhibition; activity change, negative = inhibition, % at 57.5 µM; HFF cells, HCMV-luciferase reporter, 72 h; stronger effect = lower value; 410,000 compounds, 4.5% hits; in the data active = activity change below about -60%; inconclusive = no clear call, values can overlap the other calls; inactive = above about -39%
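Screen run at 2 compound doses on HFFs infected with reporter HCMV, MOI 1 PFU/cell. Luciferase activity from cell lysates at 72 h post infection gave inhibition relative to buffer-only and Salinomycin wells.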
CHX counter: counter-screen for Shiga toxin inhibitors: cycloheximide protein synthesis inhibition; 300,000 compounds, 12% hits; cell reporter, cycloheximide protein synthesis inhibition counterscreen; max response, %; in the data active = max response mostly above about 13%, no sharp cut-off; inactive = mostly below about 14%; also: read at 38.3 µM for the half of the compounds with a filed dose
Shiga inhibitor: blocks Shiga toxin action in Vero cells | Vero cells, Shiga toxin protein synthesis inhibition reporter | 290,000 compounds, 9.2% hits | inhibition, % at 38.7 µM; in the data active = inhibition mostly above about 28%, no sharp cut-off; inactive = mostly below about 43%
Pf growth 48h: inhibits P. falciparum growth in the first generation, 48 h | P. falciparum luciferase growth in erythrocytes, 48 h | Potency, µM (top dose mostly 28.7 µM), most hits filed as inhibitors | 310,000 compounds, 5.9% hits
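Here the parasites carry a stable luciferase gene and grow inside erythrocytes in Albumax-based RPMI medium with compound for one erythrocytic cycle. Activity is scored as loss of luminescent signal.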
Pf growth 96h: inhibits malaria parasite growth, 96 h; P. falciparum luciferase reporter growth, 96 h; Potency, µM (titrated, usually from 28.7 µM), most hits filed as inhibitors; 320,000 compounds, 6.9% hits; AID 504834
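Infected RBCs, 2% Hct / 0.05% parasitemia final; luciferase-reporter P. falciparum; cpd 96 h, 37 C, 5% CO2; luciferase detection reagent; luminescence.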
Hits are given with their value; – = inactive; ? = inconclusive; · = not tested or not shown; + = active, no number; [ ] = another dose, or the depositor's remark. Rows were chosen to be rich in hits. Some 20% of all compounds tested hit in one or more screens of this group. Unless noted, calls follow the shape of the dose curve; as a rule, active = well fitted inhibition curve with a large enough effect; inconclusive = small, poorly fitted or top-dose-only effect, or another doubt; inactive = no such curve, though single readings can be large or run the other way.

SMILES	HCMV inh	CHX counter	Shiga inhibitor	Pf growth 48h	Pf growth 96h
COc1cc(/C=N/NC(=O)c2ccc(F)cc2)ccc1OC(=O)c1ccco1	–	21	–	–	–
CCC1CCCCN1C(=O)Cn1c(=O)n(CCC(=O)NCc2ccco2)c(=O)c2sccc21 (centres undefined)	–	–	–	–	5.2µM
CCSc1nnc(NC(=O)CSc2nc3c(cc2C#N)CCCC3)s1	?	–	–	–	–
CSc1ccccc1NC(=O)Cn1c(-c2cscn2)nc2ccccc21	–	–	–	–	–
CC1=NN(C(=O)Cc2ccccc2)C(O)(c2cccnc2)C1 (centres undefined)	–	–	–	–	–
Cc1nn(-c2ccccc2)c(N)c1C(c1ccccc1)c1c(C)nn(-c2ccccc2)c1N	–	–	–	?	13µM
COc1ccc(NC(=O)COC(=O)CCSc2ccccc2)cc1	–	·	·	·	·
CC(=O)Nc1cncc(-c2ccccc2F)n1	-96	·	·	·	·
CNc1ccc(Br)cc(C(=O)/C=C/c2ccc(OC)cc2)c1=O	–	20.8	+	–	–
CC(C)N(Cc1ccccc1)C(=O)CCS(=O)(=O)c1cc2c(cc1Cl)NC(=O)CO2	–	·	·	·	·
Cc1ccc(NC(=O)Cc2coc3c(C)c(C)ccc23)cc1Cl	–	·	·	·	·
COc1cc(CNCCSc2nnnn2C)cc(Br)c1OCc1ccccc1F	–	–	–	–	·
CCCn1ccc2c(OCC(=O)Nc3ccccc3C(=O)OCC)cccc2c1=O	–	·	·	·	·
Cc1ccc(NS(=O)(=O)c2ccc3c(c2)NC(=O)CCS3)cc1F	–	–	–	9.28µM	–
Cn1c(=O)c2sccc2n2c(CCCC(=O)N3CCN(c4ccccn4)CC3)nnc12	–	–	–	?	9.3µM
CC1CCC2(CC1)NC(=O)N(CC(=O)NC(=O)NC1CCCC1)C2=O (centres undefined)	–	–	–	–	13µM
O=C(CCn1nc(-c2ccc(Cl)cc2)ccc1=O)N1CCC2(CC1)OCCO2	–	–	–	–	–
CCOC(=O)C(CC)(CC)C(=O)/C=C/c1cccc(Br)c1	-75	·	·	·	·
CN(c1ccc(C(=O)NCC2CCCO2)cc1)S(=O)(=O)c1ccc(Cl)cc1 (centres undefined)	–	·	·	·	·
Cc1nc(-c2ccccc2)sc1CCNC(=O)c1ccco1	–	·	·	·	·
CCCN1C2CCCC1CC(NC(=S)Nc1ccc(OC)cc1)C2 (centres undefined)	-64	–	–	–	–
CCNC(=O)CC1C(=O)N(c2ccc(F)cc2)C(=O)N1CCC(C)C (centres undefined)	–	–	–	–	–
CCCCCC(=O)NC(=S)Nc1ccc(Cl)cn1	–	–	–	–	–
CCc1cc(-c2[nH]ncc2-c2ccc([N+](=O)[O-])cc2)c(O)cc1OC	·	–	–	4.7µM	–
Cc1cc(NCc2ccc(Cl)cc2)n2cnnc2n1	–	·	·	·	·
SMILES	HCMV inh	CHX counter	Shiga inhibitor	Pf growth 48h	Pf growth 96h
O=C(NCCCN1CCCC1=O)c1cccc(S(=O)(=O)Nc2ccccc2Cl)c1	–	·	·	–	?
Cc1nn(Cc2ccc(F)cc2)c2sc(C(=O)Nc3ccc(N4CCOCC4)cc3N3CCOCC3)cc12	-67	–	–	12µM	15µM
Oc1ccc(C2C(c3ccccc3)=NN=C(c3ccc(Cl)cc3)N2O)c(O)c1 (centres undefined)	–	–	–	?	2.6µM
COc1cccc(N2C(=O)NC(=O)/C(=C/c3ccc4c5c(cccc35)CC4)C2=O)c1	-101	–	–	–	–
CCOC(=O)c1ccc(N2CCN(c3cccc(Cl)c3)CC2)c(NC(=O)Nc2ccc(Cl)cc2)c1	–	·	·	·	·
CCc1ccc(OC)c(-c2csc(N)n2)c1	–	–	–	–	12µM
Cc1ccc2c(c1)C(=O)N1[C@H]3c4cc(Br)ccc4OC[C@@H]3[C@H](c3ccccc3)[C@]1(C)C(=O)N2	–	·	·	·	·
CN(c1ccc(C(=O)Nc2ccccc2C(F)(F)F)cc1)S(C)(=O)=O	?	–	41	–	?
Cc1ccc(C(=O)NCCc2nnc3ccc(SCC(=O)Nc4ccccc4C)nn23)cc1	–	–	–	?	10.4µM
O=c1[nH]cnc2c1ccn2C1OC(CO)C(O)C1O (centres undefined)	-69	·	·	·	·
CN(C)c1ccc(/C=C(\C#N)c2ccccn2)cc1	-84	–	–	–	–
COc1cc2cc(CN(CCc3ccccc3C)C(=S)NCCCN3CCOCC3)c(=O)[nH]c2cc1OC	-64.0	–	–	7.38µM	–
O=C(Nc1cccc2ccccc12)OCc1cncs1	?	24	32	–	–
COc1ccccc1NC(=O)CC(=O)Nc1ccccc1OC	–	–	–	–	–
CCOC(=O)N1CCc2c(sc3c2c(=O)n(Cc2ccccc2)c(=O)n3CC(=O)Nc2ccc(C)cc2C)C1	–	·	·	·	·
Cc1ccc(NS(=O)(=O)c2ccc3c(c2)NC(=O)CCS3)c(Br)c1	–	–	–	6.6µM	?
Brc1cccc2sc(N3CCN(c4ccccc4)CC3)nc12	–	24	30	–	–
COCCC(=O)N1CCC(Oc2ccc(C(=O)N3C[C@@H]4CCC[C@H]3C4)cc2)CC1	–	–	–	–	–
N#C/C(=C/c1cccnc1)c1ccccc1	–	–	·	–	–
COc1ccc(NC(=O)c2oc3ccccc3c2NC(=O)C2CCCO2)cc1OC (centres undefined)	?	37	–	?	–
O=C(Nc1ccc(Cl)cc1)Nc1ccc2c(c1)OCO2	–	76.4	79.8	–	–
COc1ccc(/C=N/Nc2ncnc3scc(-c4ccccc4)c23)cc1OC	–	–	–	·	10µM
CCNC(=O)CC1C(=O)N(c2ccc(C)cc2)C(=O)N1CCC(C)C (centres undefined)	–	–	–	–	12µM
O=C(/C=C/c1cn(-c2ccccc2)nc1-c1cccnc1)c1ccco1	-99	25	–	?	–
O=c1ccc(Cl)cn1Cc1ccccc1F	–	–	–	–	–
SMILES	HCMV inh	CHX counter	Shiga inhibitor	Pf growth 48h	Pf growth 96h
CC(=O)Nc1nnc2n1CCS2	–	·	·	·	·
COc1ccc(/C(N)=N/OC(=O)c2ccco2)cc1	–	–	–	–	–
C[C@@]12C(=O)Nc3cc(F)c(F)cc3C(=O)N1[C@H]1c3ccccc3OC[C@@H]1[C@@H]2c1ccccc1	–	·	·	·	·
COc1ccc(C2CC(c3ccccc3)Oc3cc(OC)ccc32)cc1 (centres undefined)	·	–	–	·	·
O=c1[nH]c2cc3c(cc2cc1CN(CCc1ccccc1)C(=S)NCCCN1CCOCC1)OCCO3	–	·	·	·	·
Cc1nn(C)c(C)c1S(=O)(=O)N1CCC(C(=O)NC2CCCCCC2)CC1	?	–	–	–	5.2µM
N#Cc1ccc[n+](CC(=O)c2ccc(Cl)cc2)c1	–	–	–	–	7.38µM
CCn1c(=O)c2c3c(sc2n(C)c1=O)CCC3	?	–	–	–	–
COc1cc(NC(=O)c2ccc(N3CC4CC(C3)c3cccc(=O)n3C4)c(NC(=O)c3ccncc3)c2)cc(OC)c1OC (centres undefined)	–	–	–	?	?
COc1cccc(CNc2nc3c(-c4ccccc4)nnn3c3ccccc23)c1	–	·	·	·	·
